Consider 7 molecules from ChEMBL document CHEMBL1961873, “Compounds: GSK PKIS; Assays: Nanosyn kinase panel” (2012).

As a reminder, the inhibition is the relative decrease from the control value, in per cent.

The target in experiment [1] is CDK3/Cyclin E (Homo sapiens) (UniProt P24864+Q00526). To be noted: at 1 µM.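 Further: each figure is a mean percent inhibition of the CDK3/cyclin E complex.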
For experiment [2], the target named is Cyclin-dependent kinase 4 (Homo sapiens) (UniProt P11802). As to conditions: at 0.1 µM.
Sequence of Cyclin-dependent kinase 4 (Homo sapiens) (P11802 whole entry): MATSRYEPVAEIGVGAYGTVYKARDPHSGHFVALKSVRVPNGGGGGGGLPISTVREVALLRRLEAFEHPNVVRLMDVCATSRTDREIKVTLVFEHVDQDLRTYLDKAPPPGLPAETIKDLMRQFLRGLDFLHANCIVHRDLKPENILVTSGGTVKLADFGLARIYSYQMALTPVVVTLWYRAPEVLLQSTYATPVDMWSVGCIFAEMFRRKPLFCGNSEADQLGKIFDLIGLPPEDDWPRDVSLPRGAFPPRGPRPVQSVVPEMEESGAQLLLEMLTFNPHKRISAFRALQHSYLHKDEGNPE
Experiment [3] shares this target. To be noted: at 1 µM.
In experiment [4] the target is Cyclin-dependent kinase 5 (Homo sapiens) (UniProt Q00535). To be noted: at 0.1 µM.
Sequence of Cyclin-dependent kinase 5 (Homo sapiens) (Q00535 whole entry, looked up): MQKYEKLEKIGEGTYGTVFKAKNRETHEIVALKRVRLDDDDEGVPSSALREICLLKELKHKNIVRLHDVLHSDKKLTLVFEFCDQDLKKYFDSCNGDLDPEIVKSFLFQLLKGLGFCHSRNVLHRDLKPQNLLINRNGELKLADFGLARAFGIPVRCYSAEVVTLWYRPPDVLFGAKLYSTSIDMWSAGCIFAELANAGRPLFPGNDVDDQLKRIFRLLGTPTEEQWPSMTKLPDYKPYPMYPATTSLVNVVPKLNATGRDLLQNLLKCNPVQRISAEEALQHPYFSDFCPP
For experiment [5] the target is unchanged. To be noted: at 1 µM.
The target of experiment [6] is Cyclin-dependent kinase 6 (Homo sapiens) (UniProt Q00534). As to conditions: at 0.1 µM.
Sequence of Cyclin-dependent kinase 6 (Homo sapiens) (Q00534 whole entry): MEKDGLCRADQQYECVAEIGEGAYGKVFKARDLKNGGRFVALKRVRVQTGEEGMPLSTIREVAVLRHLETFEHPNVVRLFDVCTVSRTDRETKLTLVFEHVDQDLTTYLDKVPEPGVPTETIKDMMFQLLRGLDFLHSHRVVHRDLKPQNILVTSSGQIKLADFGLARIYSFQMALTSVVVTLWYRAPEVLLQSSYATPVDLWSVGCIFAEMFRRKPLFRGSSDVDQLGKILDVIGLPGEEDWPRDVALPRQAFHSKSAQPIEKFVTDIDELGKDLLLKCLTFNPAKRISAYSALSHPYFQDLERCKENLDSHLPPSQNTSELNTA
Experiment [7] has the same target. As to conditions: at 1 µM.
Experiment [8] deals with Dual specificity protein kinase CLK2 (Homo sapiens) (UniProt P49760). As to conditions: at 0.1 µM.
Sequence of Dual specificity protein kinase CLK2 (Homo sapiens) (P49760 whole entry, looked up): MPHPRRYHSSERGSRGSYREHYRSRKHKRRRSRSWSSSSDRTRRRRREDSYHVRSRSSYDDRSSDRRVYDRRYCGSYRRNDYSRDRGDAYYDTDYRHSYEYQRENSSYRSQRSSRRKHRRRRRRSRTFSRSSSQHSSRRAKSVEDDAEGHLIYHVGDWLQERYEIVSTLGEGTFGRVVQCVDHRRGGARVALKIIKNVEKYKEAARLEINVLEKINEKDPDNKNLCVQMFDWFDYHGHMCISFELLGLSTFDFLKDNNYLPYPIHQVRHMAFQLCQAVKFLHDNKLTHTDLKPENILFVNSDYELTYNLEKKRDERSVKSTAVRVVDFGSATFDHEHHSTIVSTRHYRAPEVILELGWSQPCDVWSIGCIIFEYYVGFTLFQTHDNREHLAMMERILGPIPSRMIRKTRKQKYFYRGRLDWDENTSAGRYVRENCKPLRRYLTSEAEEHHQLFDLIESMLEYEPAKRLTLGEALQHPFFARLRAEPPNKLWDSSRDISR
The target is the same in experiment [9]. To be noted: at 1 µM.
Experiment [10] concerns the target Dual specificity protein kinase CLK3 (Homo sapiens) (UniProt P49761). To be noted: at 0.1 µM.
The target is the same in experiment [11]. To be noted: at 1 µM.
Experiment [12] deals with Dual specificity tyrosine-phosphorylation-regulated kinase 1A (Homo sapiens) (UniProt Q13627). As to conditions: at 0.1 µM.
The target is the same in experiment [13]. As to conditions: at 1 µM.
Experiment [14] has as its target Dual specificity tyrosine-phosphorylation-regulated kinase 1B (Homo sapiens) (UniProt Q9Y463). As to conditions: at 0.1 µM.
The target is the same in experiment [15]. As to conditions: at 1 µM.
The target in experiment [16] is T1, Dual specificity tyrosine-phosphorylation-regulated kinase 2 (Homo sapiens) (UniProt Q92630).
T1 sequence (whole entry): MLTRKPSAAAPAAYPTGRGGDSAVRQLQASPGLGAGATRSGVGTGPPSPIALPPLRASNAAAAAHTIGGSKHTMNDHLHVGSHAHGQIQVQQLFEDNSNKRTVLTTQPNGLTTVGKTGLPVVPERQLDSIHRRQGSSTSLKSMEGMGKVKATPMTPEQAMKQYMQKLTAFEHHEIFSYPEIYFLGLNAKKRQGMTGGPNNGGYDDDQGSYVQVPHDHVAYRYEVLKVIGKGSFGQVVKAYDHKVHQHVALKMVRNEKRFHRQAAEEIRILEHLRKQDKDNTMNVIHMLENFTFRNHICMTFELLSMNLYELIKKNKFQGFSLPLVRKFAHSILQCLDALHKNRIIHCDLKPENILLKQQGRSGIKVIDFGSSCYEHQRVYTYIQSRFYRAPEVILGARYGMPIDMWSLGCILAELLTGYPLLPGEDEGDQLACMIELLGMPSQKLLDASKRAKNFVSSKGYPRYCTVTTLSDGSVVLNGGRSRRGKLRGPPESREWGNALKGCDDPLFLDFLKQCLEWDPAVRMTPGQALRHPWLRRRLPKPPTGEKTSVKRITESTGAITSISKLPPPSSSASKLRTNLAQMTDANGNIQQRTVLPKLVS
To be noted: at 0.1 µM.

Experiment [17] has as its target T1, Dual specificity tyrosine-phosphorylation-regulated kinase 2 (Homo sapiens). As to conditions: at 1 µM.
In experiment [18] the target is Glycogen synthase kinase-3 alpha (Homo sapiens) (UniProt P49840). To be noted: at 0.1 µM.
Sequence of Glycogen synthase kinase-3 alpha (Homo sapiens) (P49840 2-483 limits assumed): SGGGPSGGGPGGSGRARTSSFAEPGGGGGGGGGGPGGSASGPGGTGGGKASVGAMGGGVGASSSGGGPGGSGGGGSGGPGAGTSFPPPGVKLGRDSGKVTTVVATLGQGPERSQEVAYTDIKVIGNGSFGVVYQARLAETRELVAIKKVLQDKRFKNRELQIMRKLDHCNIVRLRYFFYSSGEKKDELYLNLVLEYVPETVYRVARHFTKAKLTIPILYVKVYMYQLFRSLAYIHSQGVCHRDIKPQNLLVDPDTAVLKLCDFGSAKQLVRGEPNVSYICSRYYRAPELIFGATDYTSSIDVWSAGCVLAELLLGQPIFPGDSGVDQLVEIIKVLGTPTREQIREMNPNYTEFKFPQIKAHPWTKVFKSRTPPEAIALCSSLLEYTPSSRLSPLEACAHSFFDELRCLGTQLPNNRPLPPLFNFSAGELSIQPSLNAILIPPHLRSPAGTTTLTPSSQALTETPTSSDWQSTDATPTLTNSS
Experiment [19] has the same target. As to conditions: at 1 µM.
For experiment [20], the target named is Glycogen synthase kinase-3 beta (Homo sapiens) (UniProt P49841). As to conditions: at 0.1 µM.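 Further: values are mean percent inhibition of GSK3B activity, from the GSK Published Kinase Inhibitor Set (PKIS) screening dataset.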
Sequence of Glycogen synthase kinase-3 beta (Homo sapiens) (P49841 whole entry, looked up): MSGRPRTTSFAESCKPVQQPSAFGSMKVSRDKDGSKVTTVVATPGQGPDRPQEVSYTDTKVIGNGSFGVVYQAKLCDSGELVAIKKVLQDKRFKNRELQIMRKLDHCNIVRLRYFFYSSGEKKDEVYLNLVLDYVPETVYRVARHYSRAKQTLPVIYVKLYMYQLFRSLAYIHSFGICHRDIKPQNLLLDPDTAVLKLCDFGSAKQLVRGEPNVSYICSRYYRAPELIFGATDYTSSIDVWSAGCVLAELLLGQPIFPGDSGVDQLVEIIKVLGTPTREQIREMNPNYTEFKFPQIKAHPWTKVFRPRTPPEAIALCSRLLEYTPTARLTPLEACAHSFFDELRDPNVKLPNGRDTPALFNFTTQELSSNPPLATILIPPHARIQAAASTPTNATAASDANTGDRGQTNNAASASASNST

Sequence of Dual specificity tyrosine-phosphorylation-regulated kinase 1B (Homo sapiens) (Q9Y463 whole entry, looked up): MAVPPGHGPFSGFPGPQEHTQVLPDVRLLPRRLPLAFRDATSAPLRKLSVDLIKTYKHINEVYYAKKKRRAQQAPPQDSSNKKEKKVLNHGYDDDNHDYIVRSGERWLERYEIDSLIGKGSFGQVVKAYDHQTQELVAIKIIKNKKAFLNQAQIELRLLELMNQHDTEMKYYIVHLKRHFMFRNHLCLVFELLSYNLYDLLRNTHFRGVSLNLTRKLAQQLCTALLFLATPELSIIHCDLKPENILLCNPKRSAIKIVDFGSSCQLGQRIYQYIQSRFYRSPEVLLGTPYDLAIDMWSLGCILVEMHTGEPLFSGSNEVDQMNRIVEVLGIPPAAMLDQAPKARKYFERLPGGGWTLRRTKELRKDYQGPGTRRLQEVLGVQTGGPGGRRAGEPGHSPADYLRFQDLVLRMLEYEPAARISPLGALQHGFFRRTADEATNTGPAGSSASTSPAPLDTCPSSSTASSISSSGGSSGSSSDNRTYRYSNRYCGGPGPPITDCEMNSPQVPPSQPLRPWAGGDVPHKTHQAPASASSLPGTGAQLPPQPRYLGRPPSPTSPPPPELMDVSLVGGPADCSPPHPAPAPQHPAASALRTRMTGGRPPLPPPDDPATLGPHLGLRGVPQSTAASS
Sequence of Dual specificity protein kinase CLK3 (Homo sapiens) (P49761 whole entry, looked up): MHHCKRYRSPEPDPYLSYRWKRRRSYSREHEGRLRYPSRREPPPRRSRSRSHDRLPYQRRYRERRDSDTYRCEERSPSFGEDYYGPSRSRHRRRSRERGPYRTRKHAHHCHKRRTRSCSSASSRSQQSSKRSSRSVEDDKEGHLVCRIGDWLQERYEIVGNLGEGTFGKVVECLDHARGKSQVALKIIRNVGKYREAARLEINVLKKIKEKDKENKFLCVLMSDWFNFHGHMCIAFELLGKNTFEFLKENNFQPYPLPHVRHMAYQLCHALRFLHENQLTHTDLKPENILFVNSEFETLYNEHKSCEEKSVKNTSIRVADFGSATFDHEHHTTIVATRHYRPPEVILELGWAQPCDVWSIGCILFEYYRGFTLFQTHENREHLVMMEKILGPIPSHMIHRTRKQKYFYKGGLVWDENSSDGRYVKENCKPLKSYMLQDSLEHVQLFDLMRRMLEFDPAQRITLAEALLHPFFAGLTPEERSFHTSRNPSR
Sequence of CDK3/Cyclin E (Homo sapiens) (P24864 whole entry, looked up): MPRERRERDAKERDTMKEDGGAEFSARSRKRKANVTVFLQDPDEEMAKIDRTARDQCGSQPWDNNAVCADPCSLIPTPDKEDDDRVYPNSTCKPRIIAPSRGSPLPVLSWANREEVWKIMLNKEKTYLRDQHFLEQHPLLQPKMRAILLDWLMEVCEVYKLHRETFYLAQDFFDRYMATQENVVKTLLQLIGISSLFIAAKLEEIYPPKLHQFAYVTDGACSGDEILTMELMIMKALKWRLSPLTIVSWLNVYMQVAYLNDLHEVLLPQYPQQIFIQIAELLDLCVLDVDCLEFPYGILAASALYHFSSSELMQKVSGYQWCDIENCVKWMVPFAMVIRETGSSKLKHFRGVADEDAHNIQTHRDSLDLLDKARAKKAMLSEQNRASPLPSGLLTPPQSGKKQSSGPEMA
Sequence of CDK3/Cyclin E (Homo sapiens) (Q00526 whole entry, looked up): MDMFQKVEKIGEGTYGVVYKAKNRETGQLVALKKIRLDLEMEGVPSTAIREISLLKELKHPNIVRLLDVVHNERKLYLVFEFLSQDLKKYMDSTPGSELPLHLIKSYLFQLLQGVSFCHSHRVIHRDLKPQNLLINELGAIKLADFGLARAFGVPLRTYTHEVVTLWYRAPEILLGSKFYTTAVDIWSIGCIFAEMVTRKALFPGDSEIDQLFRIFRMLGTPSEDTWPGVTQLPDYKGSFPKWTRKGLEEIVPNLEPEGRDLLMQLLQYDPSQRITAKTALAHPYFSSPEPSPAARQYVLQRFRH

With `NS(=O)(=O)c1ccc(Nc2cc(-c3ccc(O)c(F)c3)n[nH]2)cc1`, the inhibition in experiment [1] was 60.1%; in experiment [2], 3.31%; in [3] it was 23.6%; in experiment [4], 20.1%; in experiment [5] it was 68.7%; in experiment [6], 21.6%. In addition, the inhibition in experiment [7] was 70.9%; in experiment [8], 1.17%; in experiment [9], 3.95%; in experiment [10], -0.37%; in experiment [11], 2.65%; in experiment [12], 1.28%. Further, the inhibition in experiment [13] was 4.89%; in experiment [14], 2.64%; in [15], 5.44%; in [16] it was -2.19%; in experiment [17], 3.75%; in experiment [18], 1.79%. Further, the inhibition in [19] amounted to 23.5%; in [20], 4.44%.
On to `c1ccc(-c2n[nH]cc2-c2ccnc(-c3ccc(OCCN4CCOCC4)cc3)c2)nc1`, for which the inhibition in [1] turned out to be 3.2%; in [2] it was 5.35%; in experiment [3], 6.08%; in [4], 5.7%; in experiment [5] it was 4.87%; in experiment [6] it was 1.73%. Further, the inhibition was 4.81% in [7]; 2.87% in [8]; 3.2% in [9]; 0.66% in experiment [10]; 0.55% in experiment [11]; 4.43% in [12]. Besides, the inhibition in experiment [13] is 5.39%; in experiment [14] it was 7.33%; in experiment [15], 6.5%; in [16], -0.9%; in [17], -1.36%; in [18], 5.19%. In addition, the inhibition in experiment [19] amounted to 4.57%; in experiment [20], 4.18%.
Consider `CS(=O)(=O)CCNCc1ccc(-c2ccc3ncnc(Nc4ccc(OCc5ccccc5)c(Br)c4)c3c2)o1`, for which the inhibition in experiment [1] is -3.92%; in [2] it was -1.53%; in [3], -0.83%; in [4], -3.53%; in [5], -2.4%; in experiment [6], -4.44%. In addition, the inhibition in experiment [7] is -4.65%; in experiment [8], 1.39%; in [9], -1.17%; in [10], -3.26%; in [11], -3.65%; in experiment [12], -3.54%. Further, the inhibition in experiment [13] was -2.54%; in experiment [14] it was -5.79%; in experiment [15], -4.49%; in experiment [16], 2.81%; in experiment [17] it was 1.15%; in experiment [18], -0.62%. The figures for the inhibition in experiment [19] and in [20] were -0.89% and -1.65%, respectively.
For `CNC(=O)c1cncc(/C=C/c2c(C)cccc2C)c1`, the inhibition is -0.8% in [1]; -2.46% in experiment [2]; -1.6% in experiment [3]; -2.99% in [4]; -1.16% in [5]; 3.56% in [6]. Further, the inhibition was 0.79% in experiment [7]; 0.58% in experiment [8]; -1.19% in experiment [9]; -2% in [10]; -2.04% in experiment [11]; -1.29% in experiment [12]. The inhibition in experiment [13] was 2.27%; in experiment [14], 0.49%; in [15], 1.89%; in [16], -0.14%; in experiment [17], -0.61%; in experiment [18], -2.93%. Also, the inhibition in experiment [19] is -0.82%; in [20] it was -1.93%.
Take `COc1cc2ncn(-c3cc(OCc4ccccc4C(F)(F)F)c(C(C)=O)s3)c2cc1OC`: the inhibition is -2.36% in experiment [1]; 1.74% in experiment [2]; 2.66% in experiment [3]; 0.4% in [4]; 1.96% in experiment [5]; -0.64% in [6]. Further, the inhibition is -0.67% in experiment [7]; 0.9% in experiment [8]; -0.63% in [9]; 0.94% in experiment [10]; 1.08% in experiment [11]; 1.88% in experiment [12]. Besides, the inhibition is 2.83% in experiment [13]; -0.72% in [14]; 0.32% in experiment [15]; 1.35% in experiment [16]; 1.43% in [17]; 1.6% in experiment [18]. Also, the inhibition in experiment [19] was determined as 3.73%; in experiment [20] it was 1.43%.
Regarding `c1ccc(Oc2ccc(Nc3ncc(-c4ccccc4)o3)cc2)cc1`, the inhibition in experiment [1] is -2.54%; in experiment [2], 1.05%; in experiment [3] it was 1.2%; in experiment [4], 0.52%; in experiment [5], 1.6%; in experiment [6], 1.34%. In addition, the inhibition was 3.56% in [7]; -0.16% in [8]; -0.28% in experiment [9]; 0.6% in experiment [10]; 1.59% in [11]; 2.14% in [12]. The inhibition in experiment [13] worked out at 5.29%; in [14], 1.51%; in experiment [15], 2.84%; in experiment [16], 0.4%; in [17] it was 0.21%; in experiment [18] it was 2%. Besides, the inhibition worked out at 5.53% in experiment [19] and 1.83% in [20].
On to `Fc1ccc(-c2c(-c3ccncc3)nc3n2CCS3)cc1`, for which the inhibition in experiment [1] is -3.24%; in experiment [2] it was -2.5%; in experiment [3] it was -1.15%; in [4], -3.5%; in experiment [5], -3.63%; in experiment [6], -6.1%. The inhibition was -2.27% in experiment [7]; 0.14% in [8]; 0.05% in experiment [9]; -2.3% in [10]; -1.56% in [11]; -1.74% in experiment [12]. Further, the inhibition in experiment [13] is 0.34%; in experiment [14] it was -4.54%; in [15], -2.54%; in [16] it was 1.26%; in experiment [17], 1.86%; in experiment [18], -2.59%. The inhibition in experiment [19] is 1.28%; in [20], -2.25%.
